USP28 inh – inhibitors of human USP28 deubiquitinase; purified USP28, Ub-rhodamine cleavage fluorescence, 30 min; AID 1645857, 2021; inhibition, % at 25 µM; 47,000 compounds, 3% hits; Ubiquitin carboxyl-terminal hydrolase 28 (Homo sapiens), Q96RU2
OTUD3 block – inhibitors of human OTUD3 deubiquitinase | OTU domain-containing protein 3 (Homo sapiens), Q5T2D3 | purified OTUD3, Ub-rhodamine fluorescence, 2 h | inhibition, % at 25 µM | 47,000 compounds, 0.7% hits | AID 1645858, 2021
* = called active by the depositor. Hits are enriched below; roughly 3.3% of the tested compounds scored in any of these assays. Rule as the data show it: active = inhibition above about 30%; inactive = the rest.

`CC(C)=CCC[C@H](C(=O)O)[C@@H]1CC[C@]2(C)C3=C(CC[C@@]12C)[C@@]1(C)CCC(=O)C(C)(C)C1CC3` (stereo partly specified) gave USP28 inh 17 and OTUD3 block 11.
For CCn1cc(-c2c(C#N)c(N)nc3c2CCCCCC3)c(C)n1 the results were USP28 inh 8 and OTUD3 block 9.
`COc1c(Cl)ccc2c(=O)c3c(oc12)C1=C2[C@@H](OCO1)[C@@H](OC)c1cc4c(c(O)c1[C@@]2(O)[C@H]3O)C(=O)N(C)[C@H](OC)[C@@H]4O` gave USP28 inh 43* and OTUD3 block 32*.
CN(C)[C@@H]1C(=O)C(C(N)=O)=C(O)[C@@]2(O)C(=O)C3=C(O)c4c(O)cccc4[C@@](C)(O)[C@H]3C[C@@H]12 was read as USP28 inh 28 and OTUD3 block 24.
`O=c1c2ccccc2nc(CSc2cccc(Cl)c2Cl)n1-c1ccccc1` gave USP28 inh -4 and OTUD3 block 9.
For Cc1cccc(COc2ccc(C3SCC(=O)Nc4n[nH]c(C)c43)cc2)c1 (stereo unspecified) the results were USP28 inh 13 and OTUD3 block 13.
`COc1c(Cl)ccc2c(=O)c3c(O)c4c5c(c3oc12)OCO[C@H]5[C@@H](OC)c1cc2c(c(O)c1-4)C(=O)N(C)[C@H](OC)[C@@H]2O` gave USP28 inh 49* and OTUD3 block 23.
For CC(C)c1cc2c(c(O)c1O)[C@@]1(C(=O)O)CCCC(C)(C)[C@@H]1CC2 the results were USP28 inh 39* and OTUD3 block 36*.
CC1CCC/C=C/C=C/C(O)CC(O)C/C=C\C=C\C(O)C/C=C/C=C\C(=O)O1 (stereo unspecified) was read as USP28 inh -3 and OTUD3 block 14.
Screening COC(=O)[C@@]1(O)c2c(oc3cccc(O)c3c2=O)OC=C(C)[C@H]1O returned USP28 inh 5 and OTUD3 block 10.
